# Screening results from PubChem BioAssay.
# Compounds with a hit are over-represented: about 4.8% of the library has one in this group of screens.
# DAX1 inh-1: DAX1 (NR0B1) inhibitors, primary screen, cell-based, HEK293, Gal4-DAX1, luciferase luminescence | Nuclear receptor subfamily 0 group B member 1 (Homo sapiens), P51843 | HEK293 Gal4-DAX1 luciferase reporter | inhibition, % at 6.75 µM | actives 0.99% (n = 340,000) | AID 504766, 2011;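 active means inhibition above the mean over all tested compounds plus 3 SD, cut at about 4.2% in these data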;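 further: 0% = DAX1-transfected cells with DMSO and 100% = empty-vector control cells with DMSO; inhibition shows as a rise in luminescence from relieved DAX1 repression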
# Target sequence (P51843 207-470 limits assumed): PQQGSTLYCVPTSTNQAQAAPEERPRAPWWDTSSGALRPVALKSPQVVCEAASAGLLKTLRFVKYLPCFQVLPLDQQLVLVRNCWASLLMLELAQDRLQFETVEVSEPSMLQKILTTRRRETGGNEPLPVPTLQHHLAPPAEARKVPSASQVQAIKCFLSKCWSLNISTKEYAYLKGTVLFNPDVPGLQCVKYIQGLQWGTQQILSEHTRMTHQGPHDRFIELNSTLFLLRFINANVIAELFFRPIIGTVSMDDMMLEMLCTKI
# hcDAF12 agonist: H. contortus DAF-12 nuclear receptor activators, primary screen, cell-based, luminescence, HEK293, lit1-tk-luc reporter | HEK293 hcDAF-12 lit1-tk-luc reporter; 0% DMSO, 100% Δ7-dafachronic acid | activation, % at 6.8 µM | actives 1.4% (n = 370,000);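 active means activation above the mean of all tested compounds plus 3 SD, cut at about 5.5% in these data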;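 further: 100% = response to 3 µM Δ7-dafachronic acid high control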
# SMARCA2 activ: SMARCA2 (BRM) function activators, primary screen, cell-based, luminescence, high throughput. activation, % at 9.1 µM. MG213 cells, MMTV-luciferase reporter, dexamethasone, overnight. actives 1% (n = 370,000); in the data active means activation above about 7.8%;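 further: 0% = vehicle wells and 100% = reference activator wells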
# DAX1 inh-2: DAX1 (NR0B1) inhibitors on StAR promoter, primary screen, cell-based, luminescence, SF-1 (NR5A1), full-length DAX-1; HEK293T StAR-luciferase reporter, SF-1/DAX-1 repression relief; inhibition, % at 6.8 µM; actives 1.1% (n = 370,000);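 active means inhibition above the mean over all tested compounds plus 3 SD, cut at about 3.6% in these data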;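 further: 0% = DAX-1 cells with DMSO and 100% = cells lacking DAX-1 with DMSO; higher inhibition means more luminescence from relief of DAX-1 repression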
# ssDAF-12 act: S. stercoralis DAF-12 nuclear receptor activators, primary screen, cell-based, luminescence, HEK293, GRIP1 co-expression, lit1-tk-luc; HEK293 ssDAF-12/GRIP1 lit1-tk-luc reporter; % of 3 µM dafachronic acid response; activation, % at 6.8 µM; actives 1% (n = 370,000); AID 652126, 2013;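 active means activation above the mean over all tested compounds plus 3 SD, cut at about 0.9% in these data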;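 further: 0% = DMSO-only wells and 100% = 3 µM delta7-dafachronic acid wells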
# hgDAF12 agonist: H. glycines DAF-12 receptor agonists, primary screen, cell-based, luminescence, HEK293, GAL4 fusion, UAS-luciferase | HEK293 GAL4-hgDAF12 UAS-luciferase reporter, agonist luminescence; normalized to butyrate control | activation, % at 6.8 µM | actives 1.8% (n = 370,000);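 active means activation above a cutoff set at the mean of all screened compounds plus 3 SD, cut at about 10% in these data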;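 further: 0% = DMSO wells and 100% = sodium butyrate wells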
# SMARCA2 act conf: SMARCA2 (BRM) function activators, confirmation, cell-based, luminescence, triplicate; MG213 cells, MMTV-luciferase with dexamethasone, overnight; MG213 cells expressing E1A, Rb sequestered; DMSO wells 0%, reference activator 100%; activation, % at 9.1 µM; shares compounds with SMARCA2 activ; AID 652260, 2013; actives 30% (n = 3,500);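 active means activation above its plate's cutoff, the mean activation of tested wells plus 3 SD, cut at about 7.9% in these data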
# VP16 Luc act: GAL4-VP16 luciferase reporter activation, counter-screen for SMARCA2 (BRM) activator project, cell-based, pG5luc, luminescence, high throughput; HEK293 GAL4-VP16 pG5luc reporter; scaled: DMSO wells 0%, SAHA wells 100%; shares compounds with SMARCA2 activ; AID 686939, 2013; activation, % at 9.1 µM; actives 41% (n = 3,500);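 active means activation above the solvent-only control well mean plus 3 SD, averaged across control plates, cut at about 5.2% in these data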
# * hit, by the source's call; . = not tested or not shown.
SMILES,DAX1 inh-1,hcDAF12 agonist,SMARCA2 activ,DAX1 inh-2,ssDAF-12 act,hgDAF12 agonist,SMARCA2 act conf,VP16 Luc act
O=C(CSc1nnc(-c2cnccn2)n1-c1ccccc1)Nc1ccc2cn[nH]c2c1,.,3,8.7*,0,0,0,3,-1
CN(C)c1cccc(C(=O)NCc2ccc3c(c2)OCO3)c1,1,-2,1,0,-1,-1,.,.
Cc1ccc(-c2cc(C(=O)NN=Cc3ccc(-c4ccccc4)cc3)[nH]n2)cc1,.,0,-4,-1,-2,4,.,.
CCCOc1ccc(N2C(=O)CC(N(CCCO)C(=O)CC)C2=O)cc1 (centres undefined),1,-2,0,0,-1,0,.,.
COc1ccc(CC(=O)Nc2c3c(nn2-c2ccccc2C)CS(=O)C3)cc1 (centres undefined),1,-1,8.7*,0,-1,0,-2,0
Cc1ccc2[nH]c(=O)c(COC(=O)c3cccs3)cc2c1,-1,0,8.6*,0,0,3,-2,-1
Cc1cc(NC(=O)c2ccccc2[N+](=O)[O-])ccc1Br,4.8*,-1,8.2*,0,0,6,13*,6.3*
COc1ccccc1NC(=O)CSc1nccn1Cc1ccccc1,2,-2,-4,-1,-1,-1,.,.
CCc1cccc(CC)c1NC(=O)C(CC)Sc1nc2ccncc2[nH]1 (centres undefined),0,-1,8.3*,0,-1,-1,0,1
CCCc1nc(SCC(=O)c2ccc(F)cc2)c2ccccc2n1,-2,-1,8.3*,-3,-2,4,2,1
CCOC(=O)c1c(C)[nH]c(C(=O)COC(=O)c2ccco2)c1C,0,-1,10*,-1,-1,2,7,0
CC1CC(=O)c2cnc(NCc3ccco3)nc2C1 (centres undefined),2,1,-1,0,-1,1,.,.
CCOc1ccc2nc(SCc3ccc(F)cc3)sc2c1,0,0,1,0,-1,3,.,.
CC(C)CCn1c(Sc2nc3ccccc3o2)nc2c1c(=O)[nH]c(=O)n2C,1,-2,8.1*,0,-1,6,2,5
O=C(Nc1ccc(N2C(=O)C3CCCCC3C2=O)cc1Cl)c1cccs1 (centres undefined),-2,0,-1,0,-1,0,.,.
COc1cccc(C(=O)Nc2cc(=O)n(C)c(=O)n2C)c1OC,0,-1,8.3*,1,-1,-2,-3,3
CCOc1ccc(C(=O)c2ccc(OCC)c(N)c2)cc1N,0,2,8.6*,0,-1,7,6,6.5*
Cn1cnnc1SCC(=O)Nc1cc(S(=O)(=O)N2CCCCC2)ccc1Cl,0,2,-1,0,-1,-2,.,.
CCCN(CCC)CCCNC(=S)Nc1ccc2nc(N3CCN(CC)CC3)cc(C)c2c1,0,1,9.4*,0,-1,-1,7,1
N#Cc1ccc(C(=O)NC2=NCCS2)cc1,4,2,6,1,-1,4,.,.
O=C(/C=C/c1ccccc1)NNC(=O)c1cccc(Cl)c1,0,-1,0,0,-1,2,.,.
CCOc1ccc(C(=O)NCC(C)CN(C)C)cc1OCC (centres undefined),0,0,9.4*,0,-1,3,-2,2
CC(CN1C(C)CCCC1C)OC(=O)c1ccccc1F (centres undefined),0,0,9.2*,0,-1,2,0,4
CCN(CC(=O)Nc1ccc2c(c1)OCCO2)C(=O)COc1cc(C)ccc1Cl,0,-1,-1,-1,-1,-1,.,.
O=C(COC(=O)c1ccc2c(c1)OCO2)Nc1ccccc1F,0,1,-1,0,-1,0,.,.
SMILES,DAX1 inh-1,hcDAF12 agonist,SMARCA2 activ,DAX1 inh-2,ssDAF-12 act,hgDAF12 agonist,SMARCA2 act conf,VP16 Luc act
COc1cccc(C(=O)Nc2nnc(-c3cccs3)s2)c1,2,3,8.3*,2,0,11*,12*,14*
CC(=O)c1cnc2cc(-c3ccc(C)cc3)nn2c1C,2,5,10*,3,0,8,3,9.9*
CCCNC(=O)C[C@H]1CC[C@H]2[C@@H](COc3ccc(NC(=O)c4cncs4)cc3C(=O)N2C)O1,.,0,-1,2,-1,1,.,.
COc1ccc(-c2ncncc2-c2ccccc2)c(O)c1,1,-2,2,0,-1,3,.,.
O=C(O)CCC(=O)OCCN(Cc1ccc(Oc2ccc([N+](=O)[O-])cc2)cc1)C(=O)C(Cl)Cl,-1,1,-2,-5,-1,-3,.,.
O=C(C=Cc1cccc(Cl)c1)c1ccccc1,0,0,10*,-2,0,3,2,2
CNc1ncnc2c1ncn2[C@H]1CN(Cc2cccc3ccccc23)C[C@@H](CO)O1,.,-2,0,-1,-2,-2,.,.
Cc1cc(C)n(-c2ccc(C(=O)OCC(=O)Nc3ccccc3[N+](=O)[O-])cc2)n1,0,0,-1,0,0,3,.,.
CC(=O)N1CCc2c(sc(NC(=O)c3ccc([N+](=O)[O-])o3)c2C#N)C1,0,2,8,-1,0,2,.,.
Cc1ccc(NC(=S)N(CCCN2CCCC(C)C2)Cc2ccco2)cc1C (centres undefined),0,1,9.2*,0,-1,1,-1,1
N#Cc1ccc(NC(=S)NC(=O)C2CC2)cc1,1,-1,-3,-1,-1,1,.,.
CCCCOC(=O)/C=C\C(=O)NC(N)=O,4,2,-3,0,0,-2,.,.
COc1ccccc1NC(=O)c1csc2c1CCCC2,0,-1,1,0,0,4,.,.
